In PubChem BioAssay AID488975 (Johns Hopkins Ion Channel Center, 2010) one finds B-score data, which are given here for 98 molecules.

Molecules are shown by their SMILES. Among all 310,000 compounds or so, about 2,600 (0.84%) were called active.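 The calls were made as follows: active = B-score over 3 SD under the library average, and starting fluorescence ratio not unusually high; inactive = the rest.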 Many of the other results were omitted from the sample, so actives are more common in it than they were.

Chain of High affinity choline transporter 1 (Homo sapiens) (Q9GZV3 whole entry, looked up): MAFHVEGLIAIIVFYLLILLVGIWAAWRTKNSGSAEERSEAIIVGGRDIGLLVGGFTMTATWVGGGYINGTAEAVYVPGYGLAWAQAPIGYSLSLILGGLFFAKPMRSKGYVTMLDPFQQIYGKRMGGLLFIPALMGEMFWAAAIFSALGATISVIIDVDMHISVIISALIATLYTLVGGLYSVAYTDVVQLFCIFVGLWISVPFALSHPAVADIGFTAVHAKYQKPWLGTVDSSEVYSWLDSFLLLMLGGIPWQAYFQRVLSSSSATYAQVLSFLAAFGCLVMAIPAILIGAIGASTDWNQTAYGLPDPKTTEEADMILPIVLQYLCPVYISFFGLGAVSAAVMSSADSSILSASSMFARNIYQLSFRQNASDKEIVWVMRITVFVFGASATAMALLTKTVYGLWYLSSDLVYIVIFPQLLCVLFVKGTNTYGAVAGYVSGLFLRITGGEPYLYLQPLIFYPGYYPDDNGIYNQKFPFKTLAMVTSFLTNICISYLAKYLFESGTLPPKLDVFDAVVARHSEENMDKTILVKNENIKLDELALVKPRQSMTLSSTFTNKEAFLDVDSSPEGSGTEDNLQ

This assay has as its target High affinity choline transporter 1 (Homo sapiens) (UniProt Q9GZV3). Kind of assay: inhibits the human high affinity choline transporter (AID 488975).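 As to B-score: choline stimulus applied at its EC90 after an EC20 pre-addition; B-score computed on integrated fluorescence ratio after choline addition.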 To be noted: CHT-expressing cells, membrane potential dye, choline response, at 10 µM; active compounds read low.
With `COC(=O)CN1C(=S)N(c2ccccc2)C(=O)C1CC(=O)Nc1ccc(Cl)cc1` (stereo not drawn), the B-score result was “inactive”.

As for `CCn1c(=O)cc(O)c2ccccc21`, the B-score entry was “inactive”.

Take `O=C(NC1CCCCC1)c1ccc(-c2ccc(Cl)cc2)o1`: the B-score result is “inactive”.

On to `CS(=O)(=O)N(CC(=O)N1CCN(c2cccc(Cl)c2)CC1)c1ccccc1`, for which the B-score entry is “inactive”.

With `COc1cc(C2C(C(=O)c3cccs3)=C(O)C(=O)N2CCN2CCOCC2)ccc1OCCC(C)C` (stereo not drawn), the B-score result was “inactive”.

In the case of `Cc1cccc(NC(=O)c2nc(S(=O)(=O)Cc3ccccc3)ncc2Cl)c1`, the B-score entry is “inactive”.

For the molecule `Cc1cc(C)n(-c2cc(Oc3ccccc3)ncn2)n1`, the B-score entry was “inactive”.

On to `N#Cc1ccc(C(=O)Nc2cccc3cccnc23)c(F)c1`, for which the B-score was -5.02 (active).

For the molecule `O=c1c2ccccc2nnn1CSc1nnnn1-c1ccccc1`, the B-score entry is “inactive”.

In the case of `O=C(/C=C\c1cn(-c2ccccc2)nc1-c1cccs1)N1CCOCC1`, the B-score entry is “inactive”.

Turning to `COc1ccc(C(=O)O)cc1S(=O)(=O)NCc1cccnc1`, the B-score result is “inactive”.

Turning to `CCCCn1c(N)c(N(CC(C)C)C(=O)c2ccc(Br)o2)c(=O)[nH]c1=O`, the B-score entry was “inactive”.

Turning to `CN(CCO)c1ccc(/C=N/Nc2nncc3ccccc23)cc1`, the B-score result is “inactive”.

Regarding `CCOc1ccc(CCNC(=O)COC(=O)c2c(OC)cccc2OC)cc1OCC`, the B-score entry was “inactive”.

For the molecule `C/C(=N\Nc1ncc(Cl)cc1Cl)c1cccs1`, the B-score result is “inactive”.

On to `C/C(=N\NC(=O)c1cccnc1)c1ccc(-c2ccccc2)cc1`, for which the B-score result was “inactive”.

Take `C[N+](C)(CCCCCC[N+](C)(C)CCCN1C(=O)c2cccc3cccc(c23)C1=O)CCCN1C(=O)c2cccc3cccc(c23)C1=O`: the B-score entry was “inactive”.

As for `CC(=O)Nc1ccc(NC(=O)CSC2=NS(=O)(=O)c3ccccc3N2)cc1`, the B-score result is “inactive”.

For `Cc1ccc(OCC(=O)OC(C)CN(C)Cc2ccccc2)cc1` (stereo not drawn), the B-score entry is “inactive”.

As for `CCC1Nc2ncnc(N3CCN(c4ccccc4)CC3)c2N(Cc2ccc(Cl)cc2)C1=O` (stereo not drawn), the B-score entry is “inactive”.

In the case of `O=C(CC1SC(N2CCCC2)=NC1=O)Nc1ccc(C(=O)NCCc2ccc(F)cc2)cc1` (stereo not drawn), the B-score entry was “inactive”.

With `OCCCNc1nccc(-c2cc(Nc3cccc(Cl)c3)ncn2)n1`, the B-score entry was “inactive”.

With `CCN(CC)CCn1cnc2c1c(=O)[nH]c(=O)n2Cc1ccccc1`, the B-score result was “inactive”.

For the molecule `O=C1[C@H]2[C@@H](c3ccc(Cl)cc3)N3C(=O)N(c4cccc(F)c4)C(=O)[C@@]3(Cc3ccccc3)[C@H]2C(=O)N1C1CCCCC1`, the B-score result was “inactive”.

`Cc1ccc(C(=O)NCCN2CCOCC2)cc1C`: the B-score result was “inactive”.

With `Cc1ccc(CNC(=O)c2cc(-c3ccccc3C)n(CC3CC(c4cccc([N+](=O)[O-])c4)=NO3)n2)cc1` (stereo not drawn), the B-score entry is “inactive”.

As for `CCC1(c2ccccc2)NC(=O)N(CC(=O)c2ccc3c(c2)OCO3)C1=O` (stereo not drawn), the B-score result is “inactive”.

`CCCCCCSc1ccc([C@@H]2[C@@H]3C(=O)N(CC)C(=O)[C@@H]3[C@]3(C(=O)OC)CCCCN23)cc1OC`: the B-score entry was “inactive”.

For `CCOC(=O)N1CCN(S(=O)(=O)c2ccc(OC)cc2)CC1`, the B-score entry is “inactive”.

As for `O=C(CC(Cc1ccccc1)C(=O)O)NCCc1ccc2c(c1)OCO2` (stereo not drawn), the B-score entry is “inactive”.

Regarding `Cc1oc2cc([N+](=O)[O-])c(O)c([N+](=O)[O-])c2c1C(=O)c1ccc(Br)cc1`, the B-score is -6.57 (active).

In the case of `O=C(CCCCCN1C(=O)c2cccc3cccc(c23)C1=O)NCc1ccco1`, the B-score result is “inactive”.

Take `COc1cccc(CC2(CO)CCCN(Cc3ccc(OC(F)F)cc3)C2)c1` (stereo not drawn): the B-score result is “inactive”.

As for `C=CCOc1cccc(C2C(C(=O)c3ccc(C)o3)=C(O)C(=O)N2CCCn2ccnc2)c1` (stereo not drawn), the B-score entry is “inactive”.

As for `O=C(/C=C/c1ccc([N+](=O)[O-])o1)NNC(=O)c1ccc(F)cc1`, the B-score entry is “inactive”.

On to `Cc1ccc(C)c(-c2nnc(NC(=O)CS(=O)(=O)c3ccccc3)o2)c1`, for which the B-score result is “inactive”.

On to `CCC(Oc1ccccc1C)C(=O)Nc1ccc(S(=O)(=O)Nc2cc(C)on2)cc1` (stereo not drawn), for which the B-score was -6.05 (active).

With `CN(C(=O)CN1C(=O)/C(=C/c2ccc(Cl)cc2)SC1=S)C1CCS(=O)(=O)C1` (stereo not drawn), the B-score result was “inactive”.

On to `CNC(=O)c1ccc2nc(NC(C)=O)sc2c1`, for which the B-score entry was “inactive”.

As to `CCCCN(C(=O)CCNC(=O)NC12CC3CC(CC(C3)C1)C2)c1c(N)n(CCCC)c(=O)[nH]c1=O`, the B-score result is “inactive”.

With `Cc1nc2c(c(C)nn2-c2ccccc2)c(C)c1C`, the B-score entry was “inactive”.

For `CN(C)c1ccc(CNC(=O)CN2C(=O)COc3ccc(S(=O)(=O)N4CCCC4)cc32)cc1`, the B-score result was “inactive”.

For the molecule `COc1ccc(Cl)cc1NC(=O)CN(C)C(=O)c1cc2ccccc2cc1OC`, the B-score result was “inactive”.

With `COc1ccc(S(=O)(=O)N2CCN(C(=O)NC3CCCCC3)CC2)cc1`, the B-score is -6.98 (active).

Take `Brc1cnc2ccccc2c1N1CCCCC1`: the B-score entry was “inactive”.

For the molecule `Cc1ccc(N(Cc2ccc(C(=O)Nc3ccccc3C(=O)NCc3ccco3)cc2)S(C)(=O)=O)cc1C`, the B-score entry was “inactive”.

Regarding `CCc1ccc2c(c1)C(c1ccc([N+](=O)[O-])cc1)=NNC(c1ccccc1)=N2`, the B-score entry is “inactive”.

For `COc1cc(OC)cc(C(=O)Nc2ccc(S(=O)(=O)Nc3cc(C)on3)cc2)c1`, the B-score result was “inactive”.

Turning to `CC(C)(C)c1ccc(C(=O)CSc2ncn[nH]2)cc1`, the B-score is -5 (active).

For the molecule `OC(CNCc1ccc2c(c1)OCO2)COc1ccccc1` (stereo not drawn), the B-score entry was “inactive”.

As to `COc1ccc(CC2c3cc(OC)c(OC)cc3CC[N+]2(C)CCC(=O)OCCCCCOC(=O)CC[N+]2(C)CCc3cc(OC)c(OC)cc3C2Cc2ccc(OC)c(OC)c2)cc1OC` (stereo not drawn), the B-score result was “inactive”.

Regarding `CCCCCn1c(=O)[nH]c2cc(C(=O)NCCCN3CCCCC3C)ccc2c1=O` (stereo not drawn), the B-score is -6.4 (active).

Consider `CCC1(c2ccccc2)NC(=O)N(CC(=O)Nc2ccccc2C(=O)NC2CCCC2)C1=O` (stereo not drawn), for which the B-score entry is “inactive”.

In the case of `O=C(NCC1(N2CCCCC2)CCCCC1)c1ccc(NS(=O)(=O)c2ccc(F)cc2)cc1`, the B-score entry was “inactive”.

As to `COc1ccc(/C=C2\SC(=O)N(CCC(=O)NC3CCS(=O)(=O)C3)C2=O)cc1` (stereo not drawn), the B-score result is “inactive”.

Turning to `O=C(COC(=O)c1cc(S(=O)(=O)N2CCCCC2)ccc1Cl)NCc1ccco1`, the B-score result was “inactive”.

Turning to `CN1CCN(S(=O)(=O)c2cccc(C(=O)O)c2)CC1`, the B-score result is “inactive”.

As for `CC(C)n1c(=S)[nH]c2cc(C(F)(F)F)ccc21`, the B-score is -8.94 (active).

Regarding `O=C(OCCOCn1cc(Br)c(=O)[nH]c1=O)c1ccccc1`, the B-score entry is “inactive”.

As to `Cc1ccc(N2CC(C(=O)N3CCC4(CC3)CC(=O)c3ccccc3O4)CC2=O)cc1C` (stereo not drawn), the B-score result was “inactive”.

In the case of `OCC[C@H]1C[C@@H](O)[C@H](O)[C@@]2(OCCc3ccccc32)O1`, the B-score entry is “inactive”.

Regarding `COc1ccc(NC(=O)CSc2nc(N)c(-c3ccccc3)c(=O)[nH]2)cc1`, the B-score entry was “inactive”.

Take `COc1ccc(-n2nnnc2CNC(=O)c2ccc3ccccc3c2)cc1`: the B-score was -5.47 (active).

Consider `Cc1ccc(S(=O)(=O)N2[C@@H](c3cccc(Cl)c3)C(C(=O)O)=CC[C@H]2c2ccc(Cl)c(Cl)c2)cc1`, for which the B-score entry was “inactive”.

With `CCOC(=O)N1CCN(C(=O)C2CCN(S(=O)(=O)c3cc(Cl)ccc3OCC)CC2)CC1`, the B-score entry is “inactive”.

Take `O=C(N/N=C/c1cc(Cl)cc([N+](=O)[O-])c1O)C(O)(c1ccccc1)c1ccccc1`: the B-score result was “inactive”.

As for `COc1ccc2c(c1)SC(C)CC2=O` (stereo not drawn), the B-score result is “inactive”.

`Cc1cc(Nc2ccc(Br)cc2)nc2ccccc12`: the B-score result is “inactive”.

For the molecule `COc1ccccc1NC(=O)C(C)OC(=O)c1ccc(-n2cnnn2)cc1` (stereo not drawn), the B-score result is “inactive”.

For `Oc1c(Cl)cc(Cl)c(Cl)c1Cc1c(O)c(Cl)cc(Cl)c1Cl`, the B-score was -6.87 (active).

For the molecule `Cc1ccccc1-n1c(C)cc(/C=C2\NC(=O)NC2=O)c1C`, the B-score is -8.08 (active).

In the case of `CCOc1ccccc1Nc1ccc2nonc2c1[N+](=O)[O-]`, the B-score is -6.62 (active).

For `CCCCN(C(=O)CSCC(=O)Nc1ccc(OC)cc1)c1c(N)n(CCC)c(=O)[nH]c1=O`, the B-score entry was “inactive”.

`O=C(OCC(=O)c1c[nH]c2ccccc12)c1cccc(O)c1`: the B-score is -7.81 (active).

Take `CCOC(=O)C1CCN(C(=O)COC(=O)C2CCN(S(=O)(=O)c3ccc4c(c3)OCCO4)CC2)CC1`: the B-score result is “inactive”.

`O=C(NCCc1ccc2c(c1)OCCO2)c1cc2ccccc2o1`: the B-score was -5.1 (active).

Consider `COc1ccc2oc(C(=O)N(CC(C)C)C3CCS(=O)(=O)C3)c(C)c2c1` (stereo not drawn), for which the B-score entry was “inactive”.

On to `COc1ccc(OCCCC(=O)Oc2ccc(OC)cc2)cc1`, for which the B-score entry is “inactive”.

With `COc1ccc(Cl)cc1NC(=O)CN(C)C(=O)CNC(=O)C12CC3CC(CC(C3)C1)C2`, the B-score entry is “inactive”.

For `CCOC(=O)c1cnc2nc(SCc3ccccc3Cl)[nH]n2c1=O`, the B-score result is “inactive”.

Consider `O=C(N/N=C/c1cc(Br)c(O)c([N+](=O)[O-])c1)C(O)(c1ccccc1)c1ccccc1`, for which the B-score result was “inactive”.

Take `CCCCN(C1CCS(=O)(=O)C1)S(=O)(=O)c1ccc(C(C)C)cc1` (stereo not drawn): the B-score entry was “inactive”.

For `CCc1ccc(NC(=O)CN2C(=O)COc3ccc(S(=O)(=O)N4CCCC4)cc32)cc1`, the B-score entry was “inactive”.

For the molecule `CC1(C)S[C@@H]2[C@H](NC(=O)COc3ccccc3)C(=O)N2C1C(=O)OCc1ccccc1` (stereo partly drawn), the B-score result was “inactive”.

Regarding `Cc1oc2cc(Br)c(O)c(Br)c2c1C(=O)c1ccccc1`, the B-score entry is “inactive”.

As to `CCCn1c(C)cc(-c2csc(NC(=O)CCc3nc4ccccc4c(=O)[nH]3)n2)c1C`, the B-score result is “inactive”.

Take `CCCCC(=O)NNC(=S)NC(=O)C(c1ccccc1)c1ccccc1`: the B-score is -10.8 (active).

For the molecule `CC(C)CN(C(=O)COC(=O)c1ccc(Cl)c(N)c1)c1c(N)n(Cc2ccccc2)c(=O)[nH]c1=O`, the B-score result is “inactive”.

Turning to `COc1cccc(N2CC(NS(=O)(=O)c3ccc(Cl)cc3)CC2=O)c1` (stereo not drawn), the B-score entry is “inactive”.

As for `COc1ccc(N2C(=O)C(CC(=O)Nc3ccc(F)cc3)N(CCc3cccs3)C2=O)cc1` (stereo not drawn), the B-score entry is “inactive”.

With `O=C(NC1CCCCC1)c1ccc2c(=O)n(CC3CCCO3)c(=O)[nH]c2c1` (stereo not drawn), the B-score result is “inactive”.

With `O=S(=O)(Cc1cc(Cl)nc(-c2cccnc2)n1)c1ccccc1`, the B-score is -6.86 (active).

Take `N=c1n(Cc2ccc(Cl)cc2)c2ccccc2n1CC(O)c1ccco1` (stereo not drawn): the B-score is -5.25 (active).

Regarding `O=C(Nc1cccc2cccnc12)c1cccc(N2C(=O)CCC2=O)c1`, the B-score entry was “inactive”.

As to `CCOC(=O)C1(CCOC)CCN(Cc2ccc(C(=O)OC)cc2)CC1`, the B-score is -7.63 (active).

As to `CCN(CC)c1ccc(S(=O)(=O)N2CCCCC2)cc1NC(=O)C1=COCCO1`, the B-score entry was “inactive”.

On to `Cc1nn(CC(=O)NCC2CCCO2)c(=O)c2cc3ccccc3n12` (stereo not drawn), for which the B-score is -5.7 (active).

Take `Cc1ccc([C@@H]2CC=C(C(=O)O)[C@H](c3cccc(Cl)c3)N2S(=O)(=O)c2ccc(C)cc2)cc1`: the B-score entry was “inactive”.
